# About 83,000 compounds went through this panel and 20% of them were active in at least one assay; those are over-represented in the sample as a whole.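 Single-dose data. Exposure time 48 hours. Values below 10 considered active.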 Unmarked numbers belong to inactive results. Calls of active or inactive are those of the source.
# Test system: NCI-H23 lung
# Test: NCI-60 one-dose screen, 48 h (100 = growth as untreated, 0 = no growth, -100 = all killed)
# Settings: 10 µM
row,Structure (SMILES),growth
1,COc1cc2cc(C(=O)N3C[C@@H](CCl)c4c3cc(OC(=O)N3CCN(C)[C@@H]5CSSC[C@@H]53)c3ccccc43)[nH]c2c(OC)c1OC,-67.5% (active)
2,COc1cc2cc(C(=O)N3C[C@@H](CCl)c4c3cc(OC(=O)N3CCN(C(=O)CCC(=O)N5CCN(C)CC5)[C@@H]5CSSC[C@@H]53)c3ccccc43)[nH]c2c(OC)c1OC,-93% (active)
3,COC(=O)c1ccc(-n2cc(CCCN(CCNc3ccnc4cc(Cl)ccc34)C(=O)CCC(=O)O[C@@H]3O[C@@H]4OC5(C)CC[C@H]6[C@H](C)CC[C@@H]([C@H]3C)[C@@]46OO5)nn2)cc1,40.4%
4,O=C([Se]C1C=CCCC1)c1ccc(C(=O)[Se]C2C=CCCC2)s1 (stereo unspecified),-74% (active)
5,O=C(/C=C/c1cccc(Br)c1)c1nc2ccccc2n1Cc1ccc(F)cc1,34%
6,CC[C@]12C=CCN3CC[C@@]4(c5ccc(OC)cc5N(C)[C@H]4[C@@](O)(C(=O)OC)[C@@H]1OC(=O)CCC[P+](c1ccc(C)cc1)(c1ccc(C)cc1)c1ccc(C)cc1)[C@@H]32,-90.7% (active)
7,O=C(NC([Se])=NC1CCCCC1)c1ccccc1,19%
8,O=C(/C=C/c1ccc(F)cc1)c1nc2ccccc2n1Cc1ccc(F)cc1,14.6%
9,O=C(/C=C/c1ccccc1)c1nc2ccccc2n1Cc1ccc(Br)cc1,-71.5% (active)
10,C=CC[Se]C(=O)c1cncc(C(=O)[Se]CC=C)c1,-74.7% (active)
11,COc1ccc(OC)c(/C=C/C(=O)c2nc3ccccc3n2Cc2ccc(F)cc2)c1,-49.1% (active)
